These results are taken from PubChem BioAssay (Tox21).

Records with an inconclusive call do not appear. Active and inactive are the calls of the source. Unless noted, calls follow the shape of the dose curve; as a rule, active = well fitted curve in the direction sought with a large enough effect in the repeat runs; inconclusive = weak or mixed curves; inactive = no such curve, though single readings can be large; an effect the other way counts as inactive or inconclusive.

The nature of assay [1]: qHTS assay for small molecules that induce genotoxicity in human embryonic kidney cells expressing luciferase-tagged ATAD5 (AID 651632). Also: nearly all actives have a fitted effect of over 15% in size. The method, boiled down:
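Quantitative HTS in HEK293T expressing luciferase-tagged ATAD5, whose levels rise upon DNA damage. Exposure ran 16 hr at 37C and 5% CO2, with luminescence read 30 min after Amplite addition at room temperature.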
(In qHTS, concentration-response curves come from the screen itself.)

Assay [2] is described as follows: qHTS assay for small molecule agonists of the p53 signaling pathway - cell viability (AID 651633; calls by dose curve;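 also: p53RE-bla HCT reporter cells with a stable beta-lactamase p53 reporter; series mostly up to about 83 µM; nearly all actives have a fitted effect of over 30% in size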). The procedure, abridged:
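p53RE-bla cells were treated with compound for 16 hours at 37 C. Cytotoxicity was then measured as CellTiter-Glo luminescence after 30 min at room temperature.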

A short description of assay [3]: qHTS assay for small molecules that induce genotoxicity in human embryonic kidney cells expressing luciferase-tagged ATAD5 - cell viability (AID 651634; calls by dose curve; also: nearly all actives have a fitted effect of over 25% in size; also: potency is read from the fitted curve at half-maximal effect). The method, boiled down: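 After 15.5 hr incubation with compound at 37C, 5% CO2, HEK293T ATAD5-luciferase cells received CellTiter-Fluor reagent; fluorescence intensity was quantified following 30 min at 37C.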

Assay [4] in a line: qHTS assay for small molecule disruptors of the mitochondrial membrane potential - cell viability (AID 720634; calls by dose curve;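 also: human HepG2 liver cancer cells; series mostly up to about 83 µM; nearly all actives have a fitted effect of over 20% in size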). The method, boiled down: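 ATP-based luminescent viability readout (CellTiter-Glo, 30 min, room temperature) in HepG2 cells multiplexed with the m-MPI membrane potential dye; compound exposure lasted 1 hr at 37 C.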
Assay [5] in a line: qHTS assay for small molecule disruptors of the mitochondrial membrane potential (AID 720635). The procedure, abridged: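 HepG2 cells exposed to compound 1 hr at 37C, then Mito-MPS dye 30 min. Ratio read of aggregate (540/590 nm) versus monomer (490/535 nm) fluorescence.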
Assay [6] can be described thus: qHTS assay to test for compound auto fluorescence at 535 nm (green) in HepG2 cells (AID 720675).
Assay [7] is described as follows: qHTS assay to test for compound auto fluorescence at 460 nm (blue) in HEK293 cells (AID 720678). The procedure, abridged: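 HEK293 cells (2,000/well, medium with 10% dialyzed FBS) attached 4-5 hr, then exposed to compound overnight at 37C, 5% CO2. Blue fluorescence read at 405/460 nm, with triamterene as reference fluorophore.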
The nature of assay [8]: qHTS assay to test for compound auto fluorescence at 590 nm (red) in HEK293 cells (AID 720679). The method, boiled down:
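HEK293 cells (2,000/well, 10% dialyzed FBS) attached 4-5 hr, then dosed with compound or DMSO and incubated overnight at 37C, 5% CO2. Red fluorescence read at 540/590 nm, Rose Bengal sodium as reference fluorophore.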

Assay [9] is described as follows: qHTS assay to test for compound auto fluorescence at 535 nm (green) in HEK293 cells (AID 720680).
A short description of assay [10]: qHTS assay to test for compound auto fluorescence at 460 nm (blue) in HEK293 cell free culture (AID 720681). The procedure, abridged: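 Compounds were added to cell-free DMEM with 10% FBS and fluorescence read directly. The blue channel used 405 nm excitation and 460 nm emission, with triamterene as the reference fluorophore.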
Assay [11] is described as follows: qHTS assay to test for compound auto fluorescence at 535 nm (green) in HEK293 cell free culture (AID 720682). The procedure, abridged: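 Green-channel intensity (Ex/Em 485/535 nm) was recorded from compound-treated wells containing only DMEM with 10% FBS. Fluorescein provided the equivalency standard.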
Assay [12] can be described thus: qHTS assay to test for compound auto fluorescence at 590 nm (red) in HEK293 cell free culture (AID 720683). The method, boiled down:
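Cell-free wells of DMEM with 10% FBS received compound, and intrinsic fluorescence was read at excitation/emission 540/590 nm. Values expressed as equivalence to Rose Bengal sodium.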

A short description of assay [13]: qHTS assay to test for compound auto fluorescence at 590 nm (red) in HepG2 cell free culture (AID 720684). The procedure, abridged: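 Auto fluorescence equivalency versus Rose Bengal sodium, red channel Ex/Em 540/590 nm; compounds in cell-free MEM/10% FBS; DMSO vehicle control.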
The nature of assay [14]: qHTS assay to test for compound auto fluorescence at 535 nm (green) in HepG2 cell free culture (AID 720686).
The nature of assay [15]: qHTS assay to test for compound auto fluorescence at 460 nm (blue) in HepG2 cells (AID 720687). The procedure, abridged: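 HepG2 cells in MEM with 10% FBS, attached overnight at 37 C, were exposed to compound or DMSO for 1 hr at 37 C, 5% CO2. Blue fluorescence was read at 405/460 nm, with triamterene as reference fluorophore.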
In assay [16] the target is Glucocorticoid receptor (Homo sapiens) (UniProt P04150). Description: qHTS assay to identify small molecule agonists of the glucocorticoid receptor (GR) signaling pathway (AID 720691; active = well fitted activation curve with a large enough effect in the signal ratio in the repeat runs, not every such curve was filed as active; the % refers to the signal ratio). The method, boiled down:
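Cells: GR-bla HeLa, endogenous GR with stably integrated GRE-beta-lactamase reporter. Treatment 18 h, 37 C, compounds delivered in DMSO. Detection via LiveBLAzer B/G FRET substrate, 2 h RT, fluorescence intensity.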

The target is the same in assay [17]. Description: qHTS assay to identify small molecule antagonists of the glucocorticoid receptor (GR) signaling pathway (AID 720692; active = well fitted inhibition curve with a large enough effect in the signal ratio in the repeat runs, not every such curve was filed as active; the % refers to the signal ratio; also: potency is read from the fitted curve at half-maximal effect). The procedure, abridged: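 Quantitative HTS in antagonist format: HeLa cells expressing endogenous GR and a stably integrated GRE-bla reporter, stimulated with 5 nM dexamethasone (final) alongside test compounds for 18 h.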
Assay [18] in a line: qHTS assay to test for compound auto fluorescence at 590 nm (red) in HepG2 cells (AID 720674). The method, boiled down: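 Seeding: 2,000 HepG2 cells/well, MEM/10% FBS, overnight 37 C. Dosing: compound vs DMSO. Incubation: 1 hr, 37 C, 5% CO2. Read: fluorescence 540 ex/590 em, Rose Bengal sodium as red reference.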
Assay [19] can be described thus: qHTS assay to test for compound auto fluorescence at 460 nm (blue) in HepG2 cell free culture (AID 720685). The procedure, abridged:
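Cell-free plates of MEM plus 10% FBS received 23 nL compound or DMSO vehicle; blue-channel (405/460 nm) intensity scored against triamterene as reference fluorophore.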

Assay [20] in a line: qHTS assay for small molecule agonists of the p53 signaling pathway (AID 651631; calls by dose curve; also: potency is read from the fitted curve at half-maximal effect; nearly all actives have a fitted effect of over 15% in size). The method, boiled down: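 We treat p53RE-bla HCT-116 cells with compounds for 16 h at 37 °C, add LiveBLAzer B/G FRET substrate for 2 h at room temperature, and measure fluorescence intensity.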

Sequence of Glucocorticoid receptor (Homo sapiens) (P04150 whole entry, looked up): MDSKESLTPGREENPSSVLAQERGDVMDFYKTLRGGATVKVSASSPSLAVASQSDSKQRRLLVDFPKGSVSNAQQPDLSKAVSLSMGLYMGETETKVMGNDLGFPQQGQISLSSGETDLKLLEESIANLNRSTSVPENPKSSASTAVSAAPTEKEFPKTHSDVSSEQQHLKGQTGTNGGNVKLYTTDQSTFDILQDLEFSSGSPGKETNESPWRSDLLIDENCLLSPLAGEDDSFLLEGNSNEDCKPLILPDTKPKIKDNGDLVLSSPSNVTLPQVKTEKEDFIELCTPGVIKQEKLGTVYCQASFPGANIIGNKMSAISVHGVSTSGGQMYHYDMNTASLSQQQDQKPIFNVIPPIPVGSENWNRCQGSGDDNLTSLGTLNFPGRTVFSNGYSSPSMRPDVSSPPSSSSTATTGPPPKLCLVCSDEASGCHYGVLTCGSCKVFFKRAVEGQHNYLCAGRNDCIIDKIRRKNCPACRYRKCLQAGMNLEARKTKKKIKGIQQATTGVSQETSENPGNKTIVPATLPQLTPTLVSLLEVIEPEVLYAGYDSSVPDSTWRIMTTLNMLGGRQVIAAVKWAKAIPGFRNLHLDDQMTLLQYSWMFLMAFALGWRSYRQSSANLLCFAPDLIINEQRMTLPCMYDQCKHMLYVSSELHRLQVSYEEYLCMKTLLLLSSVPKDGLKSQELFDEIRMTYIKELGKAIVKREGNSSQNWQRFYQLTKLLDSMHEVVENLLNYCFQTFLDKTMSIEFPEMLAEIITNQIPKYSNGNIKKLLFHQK

As to `C=CC(C)(CCC=C(C)C)OC(=O)CC(C)C` (stereo unspecified), the Potency result in [1], in assay [2], in assay [3], in assay [4], in [5] and in assay [7] was “inactive” throughout. The Potency entry in assay [10], in [15], in assay [16] and in assay [17] was “inactive” in each case. Besides, the outcome in [6], in assay [8], in assay [9], in [11], in assay [12] and in assay [13] was inactive. Also, in assay [14], the compound was called inactive.
As for `Oc1cc2c(cc1O)[C@H]1c3ccc(O)c(O)c3OC[C@@]1(O)C2`, the Potency entry in assay [1], in assay [2], in assay [4], in assay [7], in [10] and in [19] was “inactive” throughout. For the same compound, the Potency result in assay [15] and in assay [16] was “inactive” each time. Besides, in [3], the Potency is 69.4 µM (active). For the same compound, the compound was classed as inactive in assay [18], in assay [6], in assay [8], in assay [11], in assay [12] and in assay [13]. In assay [14], the compound was called inactive.
Consider `O=C(OC(=O)c1ccccc1)c1ccccc1`, for which the Potency result in assay [1], in assay [2], in assay [3], in assay [4], in assay [5] and in assay [7] was “inactive” each time. Besides, the Potency entry in assay [10], in assay [19], in assay [15], in assay [16] and in assay [17] was “inactive” in each case. The call in [18], in assay [6], in assay [8], in [9], in assay [11] and in [12] was inactive. In addition, the outcome in assay [13] and in assay [14] was inactive.
As to `CN1C(=O)OC(C)(C)C1=O`, the Potency result in assay [1], in [2], in assay [3], in assay [4], in [7] and in assay [10] was “inactive” in each case. Besides, the Potency result in assay [19], in assay [15], in [16] and in assay [17] was “inactive” in each case. Moreover, the compound was called inactive in assay [18], in assay [6], in assay [8], in [11], in [12] and in assay [13]. The compound was classed as inactive in assay [14].
Take `CC(CN(C)C)C(C)(O)Cc1ccc(Cl)cc1` (stereo unspecified): the Potency entry in assay [1], in assay [2], in assay [3], in [4], in assay [5] and in assay [7] was “inactive” throughout. For the same compound, the Potency result in assay [10], in assay [15], in assay [16] and in assay [17] was “inactive” in each case. Besides, the compound was called inactive in [18], in assay [6], in assay [8], in [9], in assay [11] and in assay [12]. In addition, the outcome in assay [13] and in assay [14] was inactive.
Consider `CCCCCC#CC(=O)OC`, for which the Potency entry in assay [1], in assay [2], in [3], in assay [4], in assay [5] and in assay [7] was “inactive” in each case. The Potency entry in assay [10] and in assay [15] was “inactive” throughout. For the same compound, the compound was called inactive in assay [18], in assay [6], in assay [8], in assay [9], in [11] and in assay [12]. Moreover, the outcome in assay [13] and in [14] was inactive.
For the compound `CC1CC(OC(=O)C(O)c2ccccc2)CC(C)(C)N1C` (stereo unspecified), the Potency result in assay [1], in assay [2], in assay [3], in [4], in [7] and in assay [10] was “inactive” throughout. For the same compound, the Potency result in [15], in [16] and in assay [17] was “inactive” in each case. The outcome in [18], in assay [6], in assay [8], in [12], in assay [13] and in assay [14] was inactive.
With `CCC(C)(C)OC`, the Potency result in [1], in assay [2], in assay [3], in assay [4], in assay [5] and in assay [7] was “inactive” each time. Besides, the Potency entry in assay [10], in assay [19], in assay [15], in [16] and in assay [17] was “inactive” in each case. The outcome in assay [18], in assay [6], in assay [8], in [9], in assay [11] and in [12] was inactive. The result in [13] and in assay [14] was inactive.
As to `C=CC(=O)OCC1CC2CC1C1CCC(COC(=O)C=C)C21` (stereo unspecified), the Potency in assay [20] is 54.5 µM (active). The Potency entry in [4], in assay [7], in assay [10], in [19] and in assay [15] was “inactive” each time. For the same compound, the outcome in assay [18], in [6], in assay [8], in [9], in assay [11] and in [12] was inactive. For the same compound, the outcome in assay [13] and in assay [14] was inactive.
Regarding `CC1=C(CC=O)C(C)(C)CCC1`, the Potency result in [1], in assay [2], in [3], in assay [4], in assay [7] and in assay [10] was “inactive” throughout. The Potency result in assay [19] and in [15] was “inactive” throughout. Moreover, the outcome in assay [18], in assay [6], in [8], in [9], in assay [11] and in assay [12] was inactive. The compound was called inactive in [13] and in [14].
As to `N#CCCN(CCO)CCO`, the Potency entry in assay [1], in [2], in assay [3], in [4], in assay [5] and in assay [7] was “inactive” throughout. Further, the Potency entry in [10], in assay [15], in assay [16] and in assay [17] was “inactive” in each case. Besides, the outcome in [18], in [6], in assay [8], in assay [9], in assay [11] and in assay [12] was inactive. Besides, the call in assay [13] and in [14] was inactive.
Turning to `CC1=C(Br)C(=O)C(Br)=C/C1=C(/c1ccccc1S(=O)(=O)O)c1cc(Br)c(O)c(Br)c1C`, the Potency result in assay [1], in [2], in [4], in [7], in [10] and in assay [19] was “inactive” in each case. The Potency entry in [15], in assay [16] and in assay [17] was “inactive” in each case. Besides, the Potency in [3] was 37 µM (active). The result in assay [18], in [6], in assay [8], in assay [9], in assay [12] and in [13] was inactive. Also, the result in [14] was inactive.
Consider `C=C/C(C)=C/C/C=C(\C)CCC=C(C)C`, for which the Potency entry in [1], in assay [2], in [3], in assay [4], in assay [7] and in assay [10] was “inactive” in each case. In addition, the Potency entry in assay [19], in assay [15] and in assay [16] was “inactive” in each case. Further, the compound was classed as inactive in [18], in assay [6], in assay [8], in [11], in assay [12] and in assay [13]. Further, in [14], the result was inactive. Further, the Potency in [17] was 38.9 µM (active).
For the compound `Nc1cccc2c1CN(C1CCC(=O)NC1=O)C2=O` (stereo unspecified), the Potency result in assay [1], in [2], in [3], in assay [4], in assay [5] and in [7] was “inactive” in each case. The Potency entry in assay [10], in assay [15], in [16] and in assay [17] was “inactive” throughout. For the same compound, the outcome in assay [6], in [8], in [9], in assay [11], in assay [12] and in assay [13] was inactive. The outcome in [14] was inactive.
